Measurements published in PubChem BioAssay AID2284334 (EPA ToxCast).
Results filed as inconclusive are left out. Calls of active or inactive are those of the source. Rule for the calls: active = hit-call score of the fitted dose curve at least 0.9, where 1 is the maximum; inconclusive = response in the unintended direction; inactive = score below 0.9.

Each compound was assayed against human Peroxisome Proliferator-activated Receptor alpha (PPARa), PPARA (gene 5465) (UniProt Q07869) (assay: ATG_hPPARa_EcoTox2: Attagene TRANS-FACTORIAL EcoTox-2 HepG2 Assay for human Peroxisome Proliferator-activated Receptor alpha (PPARa)).
human Peroxisome Proliferator-activated Receptor alpha (PPARa), PPARA (gene 5465), sequence (Q07869 whole entry, looked up): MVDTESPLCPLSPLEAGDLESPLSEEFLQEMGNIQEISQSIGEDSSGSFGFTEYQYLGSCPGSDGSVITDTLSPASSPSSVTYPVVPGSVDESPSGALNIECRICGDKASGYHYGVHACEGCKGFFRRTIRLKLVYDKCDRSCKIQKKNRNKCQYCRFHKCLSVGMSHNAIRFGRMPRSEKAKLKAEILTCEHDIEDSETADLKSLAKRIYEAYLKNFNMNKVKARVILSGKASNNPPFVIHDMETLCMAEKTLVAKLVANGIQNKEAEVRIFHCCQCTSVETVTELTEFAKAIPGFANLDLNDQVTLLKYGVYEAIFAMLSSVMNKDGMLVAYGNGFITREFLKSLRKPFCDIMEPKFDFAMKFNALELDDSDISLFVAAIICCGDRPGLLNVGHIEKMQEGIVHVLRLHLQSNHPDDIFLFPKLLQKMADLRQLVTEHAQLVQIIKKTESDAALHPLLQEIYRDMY
Experimental: ATG_EcoTox2 is a cell-based, multiplexed assay created by modifying the existing Attagene TRANS-FACTORIAL system to include a panel of nuclear receptors from some or all the following species: human (Homo sapiens), african clawed frog (Xenopus laevis), rainbow trout (Oncorhynchus mykiss), japanese medaka (Oryzias latipes), and zebrafish (Danio rerio). The ECOTOX2-FACTORIAL format uses HepG2, a human liver cell line, with measurements taken at 24 hours after chemical dosing in a 24-well plate. ATG_hPPARa_EcoTox2 is one of 29 assay components calculated in the ATG_EcoTox2 assay. It is designed to make measurements of mRNA induction, a form of inducible reporter, as detected with fluorescence intensity signals by Reverse transcription polymerase chain reaction (RT-PCR) and Capillary electrophoresis technology.The assay endpoint ATG_hPPARa_EcoTox2 was analyzed in the positive analysis fitting direction relative to DMSO as the negative control and baseline of activity. Using a type of inducible reporter, measures of mRNA for gain-of-signal activity can be used to understand the reporter gene at the transcription factor-level as they relate to the gene PPARa. Furthermore, this assay endpoint can be referred to as a primary readout, because this assay has produced multiple assay endpoints where this one serves a reporter gene function. To generalize the intended target to other relatable targets, this assay endpoint is annotated to the nuclear receptor intended target family, where the subfamily is non-steroidal.
Human liver HepG2 cells are transiently transfected with multiple reporter transcription units (MRTUs) in 6-well plates using FuGene 6 reagent (Roche; 3 ml FuGene/1 mg DNA). The MRTU constructs are regulated by a cis-regulating element (promoter). Each RTU expresses a GAL4-UAS that regulates the transcription of a nearby target reporter gene sequence. A major difference between the CIS and TRANS system is that in CIS activities of endogenous TFs are measured, whereas the TRANS assay evaluates changes in activities of exogenous, chimeric NR-Gal4 proteins. […] At the end of 24 hour incubation, total RNA was isolated using TriZol reagent (Invitrogen). The isolated RNA is then reverse-transcribed using oligo(dT) primer and Mo-MLV reverse transcriptase (Invitrogen) with DNAse I (Ambion) treatment for 30 min. The one-tenth of the produced cDNA was amplified by PCR using Taq DNA polymerase (Invitrogen) and two reporter sequence-specific primers. The PCR products were fluorescently labeled by primer extension with 6-arboxyfluorescein (6-FAM) 5'-labeled reporter sequence-specific primer (2 min at 95 C, 20 s at 68 C and 10 min at 72 C) and these products were digested with 5U of HpaI (New England Biolabs) for 2h at 37 C. The fragments were purified using Qiaquick PCR columns (Qiagen), analyzed on an ABI 3130xL genetic analyzer (Applied Biosystems) with peak positions identified by using a set of X-rhodamine (ROX)-labeled MapMarker1000 molecular weight standards (BioVentures). The raw capillary electrophoresis data was processed using Attagraph software (Attagene).
For `CC(c1cc2ccccc2s1)N(O)C(N)=O` (stereo not given), the outcome was “inactive”.
For `C[C@@H]1C[C@H]2[C@@H]3CCC4=CC(=O)C=C[C@]4(C)[C@@]3(F)[C@@H](O)C[C@]2(C)[C@@]1(O)C(=O)COP(=O)(O)O`, the outcome was “inactive”.
For `C[C@]12C=CC(=O)C=C1CC[C@@H]1[C@@H]2C(=O)C[C@@]2(C)[C@H]1CC[C@]2(O)C(=O)CO`, the outcome was “inactive”.
With `CC(C)(Oc1ccc(C2CC2(Cl)Cl)cc1)C(=O)O` (stereo not given) the AC50 was 0.984 µM (active).
`CC(C)(Oc1ccc(Cl)cc1)C(=O)O` was tested, and the AC50 was 17.1 µM (active).
